HepG2 tox: HepG2 cytotoxicity, counter-screen for TGF-b inhibitors. Potency, µM (series often up to 46.1 µM), for the others: at the top dose activity change, negative = cytotoxicity, usual class: cytotoxic. AID 588856. HepG2 CAGA-GFP viability, ATP luminescence, 18 h. 410,000 tested, 0.76% active
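CellTiter-Glo luminescence gave cytotoxicity after 18 hours at 37 degrees C. The cells were HepG2 CAGA-GFP in 1% FBS DMEM, stimulated with 500 pg/mL TGF-beta after compound addition. %Activity was normalised to no-cell wells (complete cell-killing) and DMSO (no toxicity), and curves were fitted and classified.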
DT40 TDP1 no CPT: qHTS for Inhibitors of human tyrosyl-DNA phosphodiesterase 1 (TDP1): qHTS in cells in absence of CPT; 420,000 tested, 15% active; DT40 Tdp1-/- hTDP1 cells, no CPT, ATP luminescence, 48 h; AID 686978, 2013; Potency, µM (top dose mostly 46.2 µM), for the others: at the top dose activity change, negative = growth inhibition, actives largely listed as inhibitors; further: on the % scale 0 is the no-effect control and ±100 the full control effect; nearly all actives have a fitted effect of over 55% in size
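Seeded 400 DT40-hTDP1 cells/well (vehicle DMSO, no 20 nM CPT); pinned compounds; ≥48 hr at 37 °C; CellTiter-Glo luminescence as viability measure.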
HT1080 IDH1KD tx: toxicity to HT-1080 IDH1 knockdown cells (counter line); HT-1080 IDH1 knockdown viability, ATP luminescence, 48 h; Potency, µM (top dose mostly 46.1 µM), for inactives: at the highest dose activity, negative = toxicity, actives largely listed as cytotoxic; 360,000 tested, 2% active; AID 686971;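 further: 0% = DMSO wells and -100% = cell-free medium wells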
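Cytotoxicity counter-line: IDH1KD HT-1080, 48 h, CellTiter-Glo. Curves classed by r2, magnitude and activity.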
HT1080-NT tox: kills 2HG-producing HT-1080-NT fibrosarcoma cells; HT-1080-NT fibrosarcoma viability, CellTiter-Glo ATP luminescence, 48 h; Potency, µM (highest dose often 46.1 µM), for inactives: at the top dose activity, negative = less viability, most hits filed as cytotoxic; 360,000 tested, 1.6% active; AID 686970;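 further: NT is the 2HG producing partner of a matched IDH1 knockdown line; 0% = DMSO-treated cells and -100% = media-only wells without cells; nearly all actives have a fitted effect of over 55% in size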
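HT-1080-NT; 750 cells/well; 5% FBS RPMI; 48 h compound, 37 degrees C; CellTiter-Glo luminescence; curve fitting and curve-class assignment.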
TDP1 cell CPT: growth inhibition of DT40 Tdp1-/-;hTDP1 cells with camptothecin (screen for TDP1 inhibitors); chicken DT40 Tdp1-/-;hTDP1 cells + 20 nM CPT, ATP luminescence, 48 h; AID 686979; Potency, µM (top dose mostly 46.2 µM), for the others: at the top dose activity change, negative = growth inhibition, most hits filed as inhibitors; 420,000 tested, 12% active; further: on the % scale 0 is the no-effect control and ±100 the full control effect; nearly all actives have a fitted effect of over 55% in size
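Chicken DT40 Tdp1-/- cells complemented with human TDP1, 400 cells/well, exposed to compounds plus 20 nM camptothecin for at least 48 h at 37 C; viability read as ATP content by CellTiter-Glo luminescence.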
TGFb SMAD3 inh: blocks TGF-b signaling. Potency, µM (doses to about 46.1 µM), for the others: at the top dose activity, negative = inhibition, most hits filed as inhibitors. 410,000 tested, 1.2% active. HepG2 CAGA-GFP TGF-b/SMAD3 reporter, GFP fluorescence, 18 h; TGF-beta stimulated, 500 pg/mL final. AID 588855; further: on the % scale 0 is the no-effect control and ±100 the full control effect; nearly all actives have a fitted effect of over 65% in size
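Inhibition was scored as loss of TGF-beta-induced (500 pg/mL final, 18 hours, 37 degrees C) GFP in HEPG2 cells carrying a CAGA-GFP reporter, in DMEM with 1% FBS. Well GFP was summed per cell; Activity was normalised to unstimulated and stimulated DMSO wells, then concentration-response fitting.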
Starred values were filed as active, the others as inactive; ? = inconclusive; nt = no result given; [ ] = another dose, or the depositor's remark. Only some compounds are listed: those with a hit (about 17% of all), similar ones and a draw of the others. The call rests on the fitted dose curve; in most records, active means well fitted curve in the direction sought with a large enough effect; inconclusive means small, poorly fitted or top-dose-only effect, or another doubt; inactive means no such curve, though single readings can be large; an effect the other way counts as inactive or inconclusive. Potency means the concentration at half of the fitted maximal effect.

SMILES	HepG2 tox	DT40 TDP1 no CPT	HT1080 IDH1KD tx	HT1080-NT tox	TDP1 cell CPT	TGFb SMAD3 inh
Cc1nc2sc(C(N)=O)c(N)c2c(-c2ccc(Br)cc2)c1C(=O)Nc1ccc(Cl)cc1	-95%	?	nt	nt	?	?
O=C(Nc1ccccc1-c1ccccc1)C1CCCCC1	-4%	-5%	-7%	-3%	-11%	3%
COc1ccc(-c2cc(C(=O)NCCc3ccc(OC)c(OC)c3)c3ccccc3n2)cc1	-27%	12µM*	nt	nt	18µM*	-21%
CC(=O)N1CCC[C@H]1C(=O)NCC1Cc2cc(C)cc(-c3ccc(Cl)cc3)c2O1 (stereo partly drawn)	nt	-22%	nt	nt	-12%[9.04 µM]	nt
O=C(NCC1CCN(Cc2cccc(Cl)c2)CC1)Nc1ccc(Cl)cc1	-86%	?	?	?	?	?
c1ccc(CCCNc2ncnc3nc[nH]c23)cc1	-82%	21µM*	-2%	9%	?	?
CCc1ccc(C(=O)c2cn(CC(=O)Nc3ccc4c(c3)OCO4)c3ccc(F)cc3c2=O)cc1	-7%	?	nt	nt	-25%	?
O=C(NC1CCCN(CCc2ccccc2)C1)C1CCCC1 (stereo not drawn)	-9%	10%	6%	19%	30%	0%
CN(CC(=O)Nc1ccc(F)cc1)CC(=O)N1CCc2ccccc21	-14%	?	1%	0%	-9%	-4%
CCOc1ccc(NC2=CC(=O)C(=O)c3ccccc32)cc1	-103%	3.3µM*	?	?	2.3µM*	4.5µM*
COc1cc(/C=C2\SC(=Nc3ccccc3)N(CCc3c[nH]c4ccccc34)C2=O)ccc1OC(C)C(=O)O (stereo not drawn)	-18%	?	-30%	-18%	?	-17%
CC(C)(CO)NC(=O)c1ccc2c(c1)C(=O)c1ccccc1-2	1%	18µM*	8%	7%	-19%	7%
Cn1nc([N+](=O)[O-])nc1N1CCOCC1	-66%	-16%	-1%	15%	-11%	-20%
N=c1ccn2c(n1)OCC1C2O[C@@H](O)[C@H]1O (stereo partly drawn)	nt	0.15µM*	nt	nt	0.13µM*	nt
N#Cc1cccc(S(=O)(=O)NCC(=O)OCC(=O)NCc2ccccc2)c1	2%	13%	-1%	9%	4%	-1%
O=C(NN=Cc1ccc2c(c1)OCO2)NN=Cc1ccc2c(c1)OCO2	-28%	?	-30%	-23%	2%	4%
CCn1ccc2cc(S(=O)(=O)N3CCC(C(=O)NCC(C)c4ccccc4)CC3)ccc21 (stereo not drawn)	-35%	?	nt	nt	23µM*	?
O=C(C1CCC1)N1CCc2cc(S(=O)(=O)NCCc3ccccc3)ccc21	-4%	?	nt	nt	?	-20%
Cc1cc(C)c2cc(C#N)c(SCC(=O)NCc3ccco3)nc2c1	-14%	18µM*	-6%	-2%	18µM*	-11%
CN1/C(=C\C(=O)COC(=O)C2COc3ccccc3O2)C(C)(C)c2ccccc21 (stereo not drawn)	1%	?	-22%	-12%	12µM*	-13%
Clc1ccc(-n2cc(-c3ccc(Br)cc3)[n+]3c2CCCCC3)cc1	-8%	6.5µM*	?	-7%	5.8µM*	10%
Cc1ccc([C@H]2C[C@H](O)[C@@H](n3cc(-c4ccc(F)cc4)nn3)CN2C(=O)C2CCCCC2)cc1	9%	?	-22%	-19%	?	?
CC(C)(C)n1ncc2c(=O)n(Cc3cccc(Cl)c3Cl)cnc21	-6%	nt	nt	nt	nt	5%
S=C(NC1CC1)N1CCN(c2ccc(Cl)cc2)CC1	10%	?	0%	4%	15µM*	3%
O=C(NNC(=S)NC(=O)c1ccc(F)cc1)c1ccncc1	-1%	23µM*	-26%	-10%	18µM*	-16%
SMILES	HepG2 tox	DT40 TDP1 no CPT	HT1080 IDH1KD tx	HT1080-NT tox	TDP1 cell CPT	TGFb SMAD3 inh
CSc1ncc(Cl)c(C(=O)NCc2cccnc2)n1	-12%	-14%	3%	2%	0%	10%
CC(=O)Nc1cc(-c2cccc(N)c2)cn2c(-c3ccc(C(C)=O)cc3)cnc12	-2%	10µM*	?	?	?	4%
O=C(NCC(c1ccco1)N1CCCC1)c1cc(S(=O)(=O)N2CCOCC2)ccc1Cl (stereo not drawn)	-23%	-15%	0%	-2%	-12%	-19%
COc1ccccc1/C=C/C(=O)c1cc(Br)ccc1OC(=O)c1ccco1	-88%	?	21µM*	18µM*	?	?
CCN(CC)S(=O)(=O)c1ccc(Cl)c(NC(=O)COc2ccccc2[N+](=O)[O-])c1	-34%	23µM*	?	?	?	-9%
O=C1CC/C=C\C[C@@H](CC(=O)N(CCO)Cc2ccccc2)C(=O)NC[C@@H](c2ccccc2)O1	1%	-26%	11%	19%	-2%	-10%
Cc1cc(C)c(NC(=S)NC(=O)c2ccccc2)cc1C	-17%	8.2µM*	?	1%	21µM*	-11%
Cc1ccc(NS(=O)(=O)c2ccc(-c3cc(C)no3)cc2)c(C)c1	-46%	5.8µM*	nt	nt	4.6µM*	13µM*
COc1cc(CN2CCCC(C(=O)Nc3cccc(-n4cccn4)c3)C2)ccc1F (stereo not drawn)	-27%	26µM*	?	?	?	-20%
Cc1ccc(CNC(=O)c2ccc(N3CCCC3)c(NC(=O)Nc3ccc(F)c(Cl)c3)c2)cc1	3%	-8%	nt	nt	-2%	1%
O=C(c1ccncc1)N1CCC2(CCCN(Cc3nccs3)C2)CC1	nt	-2%	nt	nt	12%	nt
N#C/C(=C(/O)C(Cl)(Cl)Cl)c1nc2ccccc2[nH]1	-37%	9.2µM*	0%	-7%	8.2µM*	-29%
COc1cccc(CNc2nc3cc(-c4ccc(F)cc4)sc3c(=O)n2C)c1OC	-26%	16µM*	?	-13%	26µM*	-2%
Cn1c2ccccc2c(=O)c2ccc(C#CC3(O)CCCCC3)cc21	-93%	10µM*	?	?	13µM*	?

Bioassay records (PubChem)
